CendR NRP1 mod: alters CendR peptide binding to human NRP-1; inhibition, % at 25 µM; 360,000 tested, 0.85% active; O14786; FAM-RPARPAR peptide binding to NRP-1, fluorescence polarization;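 active = inhibition or corrected inhibition above about 18%, plus a signal ratio from 0.5 to 1.5, limit read from the data, passing the limit was not always enough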
ALR inh: inhibitors of human sulfhydryl oxidase ALR | inhibition, % (no concentration beside the values) | 290,000 tested, 3.8% active | purified ALR, DTT oxidation, H2O2 HRP-luminol luminescence | P55789;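 active = mean replicate inhibition above about 79%, with every replicate also reaching it, limit read from the data; inconclusive = only one of the two criteria met; inactive = mean below limit and not every replicate reaching it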
Target sequence (P55789 whole entry, looked up): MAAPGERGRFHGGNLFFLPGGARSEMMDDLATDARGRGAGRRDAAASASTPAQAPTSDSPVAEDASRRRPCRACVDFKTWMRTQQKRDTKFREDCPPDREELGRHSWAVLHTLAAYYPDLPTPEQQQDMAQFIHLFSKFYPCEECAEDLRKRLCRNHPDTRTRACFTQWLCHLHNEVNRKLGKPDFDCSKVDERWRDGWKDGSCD
ERp5 inh: ERp5 (human) disulfide isomerase inhibition. Q15084. AID 651711. 350,000 tested, 0.05% active. inhibition, % at 9.99 µM. ERp5 insulin aggregation, absorbance 650 nm, 90 min;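 active = mean replicate inhibition above about 25%, with every replicate also reaching it, limit read from the data, passing the limit was not always enough; inconclusive = only one of those two criteria met; inactive = neither criterion met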
PDI turbidity: PDI (human) enzyme inhibition. inhibition, % at 10 µM. AID 588391. P07237. PDI insulin aggregation turbidity, A650, 90 min. 350,000 tested, 0.052% active;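 active = mean inhibition across replicates of 30% or more, whatever share of single replicates reach that level; inconclusive = mean inhibition below 30% while every single replicate reaches 30%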
ARNT TACC3 PPI: disruptors of human ARNT/TACC3 interaction; AlphaScreen His-ARNT PAS-B/GST-TACC3 binding, luminescence; TACC3 fragment carries E629A point mutation; inhibition, % at 9.99 µM; 390,000 tested, 0.66% active; Q9Y6A5;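 active = mean inhibition of replicates at least 50% and at least half of replicates each reaching 50%; inconclusive = half or more replicates reach 50% but mean below 50%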;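 also: 0% = complete ARNT plus TACC3 wells and 100% = ARNT alone without TACC3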
PglD DTNB: PglD (C. jejuni) enzyme inhibition; purified PglD enzyme, DTNB colorimetric CoA detection; inhibition, % at 12.5 µM; 360,000 tested, 0.098% active; AID 602405; in the data active = inhibition above about 16%, passing the limit was not always enough; inconclusive = no clear call, values can overlap the other calls
Starred values were filed as active, the others as inactive; ? = inconclusive; . = no result given. This is one part of a sample in which hits are shown more often than they occur.

SMILES	CendR NRP1 mod	ALR inh	ERp5 inh	PDI turbidity	ARNT TACC3 PPI	PglD DTNB
CN(C)C(=O)[C@@H]1[C@@H](CO)[C@@H]2Cn3c(ccc(C4=CCCC4)c3=O)[C@H]1N2S(=O)(=O)c1cn(C)cn1	.	.	-1	.	-3	-2
Cc1ccc(-c2cc([C@H]3[C@@H]4C=CCC[C@@]4(C)C(=O)N3Cc3ccccc3)ccc2F)cc1	6	.	4	-6	-3	-2
CCCCN=C(NNc1ccc(Br)cc1)C(=O)OCC	-20	99*	-3	-3	5	.
Fc1ccc(-c2csc(NC3=NCCC3)n2)cc1	4	97*	1	8	-2	.
COc1ccc(N2CCN(C(=O)COCc3cc(-c4ccc5c(c4)OCO5)on3)CC2)cc1	4	30	3	-7	-5	3
Cc1ccc(NC(=O)CSc2nnc(CNC(=O)c3c(F)cccc3Cl)o2)cc1	-7	98*	.	-9	-6	1
COC(=O)c1[nH]c2ccc(Cl)cc2c1NC(=O)Oc1ccccc1	-6	100*	.	-7	-9	-4
O=C(CSCCc1ccccn1)Nc1ccccn1	-5	98*	.	-2	7	6
S=C(NCC1CCCO1)N1CCN(c2cccc(Cl)c2)CC1 (stereo unspecified)	-12	3	0	1	14	.
Cc1cccc(N2CCN(C(=O)c3ccc(CS(=O)Cc4cccc(Cl)c4)o3)CC2)c1C (stereo unspecified)	12	100*	4	0	4	-2
CCC(=O)N1C[C@@H](C)[C@H](OC)CN(C)C(=O)c2cc(NC(=O)COC)ccc2OC[C@H]1C	.	.	4	.	-1	3
COC(=O)c1ccccc1NS(=O)(=O)c1ccc(NC(C)=O)cc1	35*	-18	3	0	-8	6
COC(=O)/C=C1\N/C(=N\c2nc(C)cc(C)n2)N(c2ccccc2)C1=O	-3	97*	-2	-1	.	6
CCOc1ccc(OCC)c(NC(=O)C2CCN(S(=O)(=O)c3cnc[nH]3)CC2)c1	21*	-63	.	1	-1	-1
COc1cc(OC)c(C2SCCS2)c(OC)c1	-4	99*	.	-18	1	2
Cn1c(Cc2ccccc2)nnc1SCC(=O)c1ccc(Br)s1	5	83*	.	4	-1	-2
COc1ccccc1NC(=O)N[C@H]1C=C[C@@H](CC(=O)N[C@H](C)c2ccccc2)O[C@H]1CO	.	.	-2	.	-3	-2
COc1ccc(S(=O)(=O)Nc2ccc3c(c2)C(=O)N([C@@H](C)CO)C[C@@H](C)[C@H](CN(C)Cc2ccccc2)O3)cc1	.	.	2	.	-7	13
COC(=O)c1c(SCc2cccc3ccccc23)nc(=O)[nH]c1C	0	99*	3	-1	24	-5
CCN(CC)CCn1c(=S)[nH]c2ccc(Cl)cc2c1=O	-4	89*	.	1	-1	0
COc1ccc2c3c([nH]c2c1)[C@H](CO)N(Cc1nccs1)CC31CCN(C(=O)C2CCCC2)CC1	.	.	-3	.	.	.
COc1cc(/C=C(\C#N)C(=O)NC(C)C)cc(Cl)c1O	3	97*	1	3	27	0
CCCCN1C2=NCCCN2c2ccccc21	-14	0	.	-4	-1	1
CC(C)CC#Cc1cnc2c(c1)C(=O)N([C@H](C)CO)C[C@H](C)[C@H](CN(C)C(=O)c1cccnc1)O2	.	.	-5	.	11	1

Screening data deposited in PubChem BioAssay by several laboratories.
